In PubChem BioAssay AID2279 (Southern Research Specialized Biocontainment Screening …, 2010):
Potency and affinity values are given separately. Activity calls are given as the source filed them. How the calls were made is not given here.

assay: HIV-1 Env-mediated cell fusion inhibitors, dose response, CCR5-tropic Env (AID 2279); settings: CCR5-tropic HIV-1 Env, reporter read-out; series mostly up to 50 µM

outcome, inactive:
CCCCCNC(=O)c1ccc2c(=O)[nH]c3c(C(=O)NCC4CCCO4)sc(=S)n3c2c1 (stereo not given)
COc1ccc(/C=C2/SC(=S)N(CC(=O)O)C2=O)cc1OCc1ccc(Cl)cc1
O=C(O)c1ccc(N/N=C/c2ccc(-c3cccc(Cl)c3)o2)cc1
CCc1nnc(NS(=O)(=O)c2ccc(NC(=O)/C=C/c3ccccc3Cl)cc2)s1
Cc1cc(/C=c2\sc3nc4ccccc4n3c2=O)c(C)n1-c1ccc(C(=O)O)cc1
O=C(O)c1cccc2c(-c3ccccc3)c(-c3ccccc3)[nH]c12
O=C1NN(c2ccc(F)c(Cl)c2)C(=O)/C1=C\c1cccc(OC(=O)c2cccs2)c1
Cc1cc(Cl)ccc1OC(C)C(=O)Nc1ccc(S(=O)(=O)Nc2cnc3ccccc3n2)cc1 (stereo not given)
N#Cc1c(-c2ccccc2)nc(SCC(=O)N2c3ccccc3Sc3ccccc32)[nH]c1=O
COc1cc(C(c2c(C(=O)O)[nH]c3ccccc23)c2c(C(=O)O)[nH]c3ccccc23)ccc1OCc1ccccc1
CC1=NN(c2ccc(C(=O)O)cc2)C(=O)/C1=C\c1ccc(OC(=O)c2cccs2)cc1
COc1cc(OC)c2c(O)c3c(c(-c4c5c(c(O)c6c(OC)cc(OC)cc46)CO[C@@H](C)[C@H]5O)c2c1)[C@H](O)[C@H](C)OC3
Cc1ccc(NS(=O)(=O)c2ccc(N/N=C/c3ccccc3OCC(=O)O)c([N+](=O)[O-])c2)c(C)c1
O=C(Nc1ccc(Br)cc1C(=O)O)c1ccc2c(c1)C(=O)N(Cc1ccccc1)C2=O
CCCCCCc1c(C)c2ccc(OCC(=O)N[C@@H](Cc3ccccc3)C(=O)O)cc2oc1=O
N#Cc1c(SCC(=O)Nc2nc3ccc(Br)cc3s2)sc2c(O)cc(=O)[nH]c12
O=C(O)c1cc(NN=C2c3ccccc3-c3ccccc32)ccc1Cl
O=S(=O)(Nc1nc(-c2sccc2Cl)cs1)c1cc(Cl)ccc1Cl
O=C(O)c1ccc(/C=N/NC(=O)c2ccc(CN3c4cccc5cccc(c45)S3(=O)=O)cc2)cc1
O=C(O)CSc1cc(C(=O)c2cc(F)ccc2O)cn2c(=O)c3c(-c4ccccc4)csc3nc12
